Data on 64 compounds can be found in ChEMBL document CHEMBL1201862, “PubChem BioAssay data set” (2004).

Molecules are shown by their SMILES. Screen size: about 400,000 compounds; about 2,100 (0.53%) were called active. Roughly 14% stayed inconclusive and do not appear here. The rule behind the calls is not given here. The list comes from a sample in which actives are over-represented; it also holds similar structures and randomly drawn compounds.

For this test, the target named is Ataxin-2 (Homo sapiens) (UniProt Q99700). The test can be described thus: qHTS for Inhibitors of ATXN expression. It is filed as functional.
Ataxin-2 (Homo sapiens), sequence (Q99700 whole entry): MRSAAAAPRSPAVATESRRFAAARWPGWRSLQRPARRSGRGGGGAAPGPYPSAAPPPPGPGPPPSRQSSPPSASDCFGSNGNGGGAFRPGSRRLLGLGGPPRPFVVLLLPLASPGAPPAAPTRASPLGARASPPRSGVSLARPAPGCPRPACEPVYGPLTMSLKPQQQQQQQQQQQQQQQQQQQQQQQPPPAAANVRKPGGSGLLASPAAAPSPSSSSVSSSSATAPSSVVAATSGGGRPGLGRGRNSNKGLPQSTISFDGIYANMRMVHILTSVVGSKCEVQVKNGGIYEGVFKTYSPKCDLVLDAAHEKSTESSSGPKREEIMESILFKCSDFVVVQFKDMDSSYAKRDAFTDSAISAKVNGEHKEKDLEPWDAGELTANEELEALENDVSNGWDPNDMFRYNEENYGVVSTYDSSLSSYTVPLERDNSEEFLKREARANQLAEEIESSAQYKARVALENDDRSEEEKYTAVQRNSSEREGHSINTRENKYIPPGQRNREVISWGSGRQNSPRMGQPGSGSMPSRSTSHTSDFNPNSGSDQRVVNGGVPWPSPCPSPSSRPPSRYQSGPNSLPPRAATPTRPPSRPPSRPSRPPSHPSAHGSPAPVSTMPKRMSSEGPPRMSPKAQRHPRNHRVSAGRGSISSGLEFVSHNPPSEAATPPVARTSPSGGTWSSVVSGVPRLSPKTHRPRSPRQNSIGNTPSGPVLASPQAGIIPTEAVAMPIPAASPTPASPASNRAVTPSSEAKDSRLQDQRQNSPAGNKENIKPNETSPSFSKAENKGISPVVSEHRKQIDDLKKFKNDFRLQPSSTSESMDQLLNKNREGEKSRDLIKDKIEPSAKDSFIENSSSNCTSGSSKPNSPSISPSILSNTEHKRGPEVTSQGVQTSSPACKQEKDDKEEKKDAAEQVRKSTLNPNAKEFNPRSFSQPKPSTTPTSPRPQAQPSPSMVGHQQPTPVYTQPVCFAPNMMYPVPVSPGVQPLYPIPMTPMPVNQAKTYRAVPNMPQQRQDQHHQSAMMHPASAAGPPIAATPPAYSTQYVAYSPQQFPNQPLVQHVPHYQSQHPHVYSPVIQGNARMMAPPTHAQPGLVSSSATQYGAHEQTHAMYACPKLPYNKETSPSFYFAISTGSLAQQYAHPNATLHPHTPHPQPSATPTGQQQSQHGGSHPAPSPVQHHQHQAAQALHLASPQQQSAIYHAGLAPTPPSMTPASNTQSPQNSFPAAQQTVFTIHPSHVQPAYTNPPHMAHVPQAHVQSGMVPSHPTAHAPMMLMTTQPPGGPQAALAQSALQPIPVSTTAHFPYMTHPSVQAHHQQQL
As to `Cc1c(-c2ccccc2)c(=O)oc2cc(O)ccc12`, the Potency result is “inactive”. For `COc1cccc(-c2nn(-c3ccccc3)cc2CN(C)Cc2c(C)nc3ccccn23)c1`, the Potency is 39.8 µM (active). As to `O=C(Cn1c(=O)oc2ccc(Cl)cc21)NC1CCCCC1`, the Potency entry is “inactive”. To `CCCN(CC(=O)Nc1ccc(F)c(F)c1F)C(=O)Cc1ccc(OC)c(S(=O)(=O)N2CCOCC2)c1` belongs “inactive”; to `CCN(CC)CCN1C(=O)/C(=C\c2ccc(Cl)c([N+](=O)[O-])c2)S/C1=N\c1ccc(OC)cc1`, 28.2 µM (active); to `Cc1nc(Cl)c2c(n1)N=C1CCCC(O)=C1O2`, “inactive”. To `COc1ccc(OC)c(NC(=O)Nc2nc(C(N)CCc3ccccc3)cs2)c1` (centres undefined) belongs 39.8 µM (active). For `COc1ccc(-n2nc3c(N4CCCC(C(=O)NCc5ccc(C)cc5)C4)nnc(C)c3c2C)cc1` (centres undefined), the Potency was 17.8 µM (active).

`O=c1[nH]c(=O)c2nc3c4ccccc4c4ccccc4c3nc2[nH]1`: the Potency result is “inactive”.

For the compound `CCN(CC)S(=O)(=O)c1cccc(C(=O)N/N=C(\C)c2ccc(O)cc2O)c1`, the Potency entry is “inactive”. For `O=C(CCl)NNc1nc(-c2ccccc2)c2cc(Cl)ccc2n1`, the Potency is 1.58 µM (active).

Take `CCc1cccc(CC)c1N1C(=O)C2=C(SCCCS2)C1=O`: the Potency result is “inactive”. Consider `O=C(c1cccc(Cl)c1)N1CCC(N2CCC(C(=O)N3CCCC3)CC2)CC1`, for which the Potency is 8.91 µM (active). `COc1cc(C)c2sc3ccccc3c(=O)c2c1NCCN(C)C`: the Potency was 44.7 µM (active).

As for `COc1cccc(-c2ccc3c(N)c(C(=O)NCc4ccc(Cl)cc4)sc3n2)c1`, the Potency result is “inactive”. As for `COc1ccc(-c2c(C)c3ccc(O)c(CN4CCCC(C)C4)c3oc2=O)cc1OC` (centres undefined), the Potency entry was “inactive”. For the compound `Cc1cc(C)c(C(=O)Nc2ccccc2)c(CC(C)(C)C(=O)O)c1`, the Potency entry is “inactive”.

Take `Cc1ccc(C2=CC(c3ccc(N(C)C)cc3)n3nnnc3N2)cc1` (centres undefined): the Potency entry was “inactive”. To `Nc1nnn(CC(=O)N/N=C/c2ccncc2)n1` belongs “inactive”. On to `CCCn1c(N)c(C(=O)CSc2nncs2)c(=O)[nH]c1=O`, for which the Potency result was “inactive”. For `CCc1csc(CCNC(=O)C2CCC(=O)N(Cc3ccccc3F)C2)n1` (centres undefined), the Potency result is “inactive”. On to `Cc1ccc(S(=O)(=O)N(C)C)cc1-n1c(SCC(=O)N(C)C)nc2ccccc2c1=O`, for which the Potency entry is “inactive”.

Regarding `COc1cc(C2NC(=O)NC(c3ccccc3)=C2C(C)=O)cc([N+](=O)[O-])c1O` (centres undefined), the Potency entry was “inactive”. With `CNC(=O)NC(=O)C(C)OC(=O)c1c2c(nc3ccccc13)/C(=C/c1cccs1)CC2` (centres undefined), the Potency entry is “inactive”. With `COc1ccc(CC(=O)Nc2sc3c(c2C(=O)Nc2cccc(Cl)c2)CCCCC3)cc1`, the Potency was 28.2 µM (active). To `COc1cc2nc(/C=C/c3cc(OC)c(OC)c(OC)c3)sc2cc1SC` belongs “inactive”; to `CCCn1c(SCC(=O)NCCCN2CCCC2=O)nc2ccccc2c1=O`, “inactive”.

Take `CN(C)/C=N/c1c(Br)cc(Br)c2nonc12`: the Potency entry is “inactive”. For `CCOc1cc(C(=O)NC2=NCCS2)cc(OCC)c1OCC`, the Potency result was “inactive”. With `NC(=O)c1ccsc1NC(=O)Cc1ccc([N+](=O)[O-])cc1`, the Potency entry is “inactive”. As to `O=C(COC(=O)c1cc(S(=O)(=O)N2CCCCC2)ccc1N1CCOCC1)c1ccccc1Cl`, the Potency entry was “inactive”. To `CN1CCN(C2=CC3=CC(=C(C#N)C#N)CCC3CC2)CC1` (centres undefined) belongs “inactive”; to `CCCCCCCN(C(=O)CCl)c1cccc(C)c1`, 14.1 µM (active); to `O=[N+]([O-])c1ccc(Cc2nnc(O)c3ccccc23)cc1`, “inactive”. Regarding `CCn1c2ccccc2c2nc3cc(C(=O)O)ccc3nc21`, the Potency result was “inactive”.

`CCn1c(=N)c(C(=O)NCc2ccccc2)cc2c(=O)n3cccc(C)c3nc21`: the Potency result was “inactive”. Consider `CC(C)(O)C#Cc1ncc(C(F)(F)F)cc1Cl`, for which the Potency result is “inactive”. For the compound `COc1cc(/C=C(\C#N)c2nc3ccccc3s2)ccc1OCC(=O)Nc1ccccc1`, the Potency result was “inactive”. To `O=C(Nc1ccc(S(=O)(=O)Nc2nccs2)cc1)c1nn(-c2ccccc2)ccc1=O` belongs “inactive”; to `CC(N=C(S)N1CCOCC1)c1ccccc1` (centres undefined), “inactive”. Turning to `CCCS(=O)(=O)c1ccc(COC(=O)c2cccc(NC(=O)C(C)C)c2)cc1`, the Potency entry is “inactive”. With `CCN(CC(O)CON=C1c2ccccc2-c2ccccc21)S(=O)(=O)c1ccc(Cl)cc1` (centres undefined), the Potency was 17.8 µM (active). Consider `O=C(NCCCN1CCN(c2ccc(F)cc2)CC1)c1ccc2nc(Cc3ccccc3)oc2c1`, for which the Potency was 20 µM (active). For the compound `CC(=O)/C(C#N)=C1\NC(=O)C(Cc2ccccc2C)S1` (centres undefined), the Potency entry was “inactive”. On to `COc1ccc(OC)c(NC(=O)c2cnc(Nc3ccc(C)c(Cl)c3)c3ccccc23)c1`, for which the Potency result is “inactive”. Turning to `O=C(CN1CCc2ccccc21)Nc1ccc2c(c1)OCCCO2`, the Potency result is “inactive”. Consider `COc1ccc(NC(=O)CON=CC(=O)Nc2ccc(C)cc2)c(OC)c1`, for which the Potency entry is “inactive”. As to `Cc1nccn1CCN(C)Cc1cn(Cc2ccccc2)nc1-c1ccc2c(c1)OCO2`, the Potency result was “inactive”. Turning to `CCCCCc1cc(=O)oc2c(C(CCN3CCCC3)c3cc(OC)c(OC)c(OC)c3)c(OC)cc(OC)c12` (centres undefined), the Potency was 35.5 µM (active).

Take `O=c1c(O)c(-c2cccs2)oc2ccccc12`: the Potency entry was “inactive”. As to `O=C(CCl)c1ccc(Cc2ncc(C(F)(F)F)cc2Cl)s1`, the Potency is 39.8 µM (active). To `CCCn1c(O)nnc1SCC(=O)N1N=C2/C(=C/c3ccc(OC)cc3)CCCC2C1c1ccc(OC)cc1` (centres undefined) belongs 25.1 µM (active); to `Cc1cc(Br)ccc1NC(=O)CNC(=O)c1cnn(C)c1`, “inactive”; to `CCCc1nnc(NC(=O)c2nc(S(=O)(=O)Cc3ccc(C)cc3)ncc2Cl)s1`, 39.8 µM (active). Take `CN(C)c1ccc(/C=N/NC(=O)c2cccc(N3CCCC3=O)c2)cc1`: the Potency result is “inactive”. Regarding `CN(C)/C=N/c1nc2nccc(-c3ccccn3)n2n1`, the Potency entry was “inactive”. As to `CCCc1ccc(S(=O)(=O)N2CCC(c3nnc(-c4cccc(C)c4)o3)CC2)cc1`, the Potency was 8.91 µM (active). For the compound `CCN(CC)S(=O)(=O)c1ccc2c(c1)N(CC(=O)NCCCN1CCN(c3cc(Cl)ccc3C)CC1)C(=O)CO2`, the Potency is 31.6 µM (active). As to `O=c1cc(-c2ccccc2)c2ccc3c(c2o1)CN(Cc1cccc(Cl)c1)CO3`, the Potency result is “inactive”. The same measure for `COc1ccc(C2=CC(c3ccc(C)cc3)n3nnnc3N2)cc1` (centres undefined): “inactive”; for `Cc1ccc(C(=O)NCC(=O)N/N=C/c2cccs2)cc1[N+](=O)[O-]`: “inactive”. Consider `COc1ccc(C(=O)/C=C/c2cn(CC(O)CN3CCc4ccccc43)c3ccccc23)cc1` (centres undefined), for which the Potency entry is “inactive”. On to `CN1CCN(c2nc3ccccn3c(=O)c2C=C(C#N)C#N)CC1`, for which the Potency entry was “inactive”. Consider `COc1ccc(/C=N/Nc2ncnc3sc4c(c23)CCCC4)cc1OC`, for which the Potency entry is “inactive”.
